Screening results deposited in PubChem BioAssay by National Center for Advancing Translational Sciences (NCATS).
TRPML1 blocker – inhibitors of human TRPML1 channel; activity change, negative = inhibition, % (test concentration not listed); 0.02% of 390,000 active; TRPML1-inducible cells, Ca2+ dye fluorescence, FDSS; stronger effect = lower value; inhibition of EC80 agonist-evoked calcium signal; in the data active means activity change below about -50%; inconclusive means between about -30% and that limit;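 further: stimulus is agonist 54-4 at its EC80 concentration; on the % scale 0 is the no-effect control and ±100 the full control effect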
Target sequence (Q9GZU1 whole entry, looked up): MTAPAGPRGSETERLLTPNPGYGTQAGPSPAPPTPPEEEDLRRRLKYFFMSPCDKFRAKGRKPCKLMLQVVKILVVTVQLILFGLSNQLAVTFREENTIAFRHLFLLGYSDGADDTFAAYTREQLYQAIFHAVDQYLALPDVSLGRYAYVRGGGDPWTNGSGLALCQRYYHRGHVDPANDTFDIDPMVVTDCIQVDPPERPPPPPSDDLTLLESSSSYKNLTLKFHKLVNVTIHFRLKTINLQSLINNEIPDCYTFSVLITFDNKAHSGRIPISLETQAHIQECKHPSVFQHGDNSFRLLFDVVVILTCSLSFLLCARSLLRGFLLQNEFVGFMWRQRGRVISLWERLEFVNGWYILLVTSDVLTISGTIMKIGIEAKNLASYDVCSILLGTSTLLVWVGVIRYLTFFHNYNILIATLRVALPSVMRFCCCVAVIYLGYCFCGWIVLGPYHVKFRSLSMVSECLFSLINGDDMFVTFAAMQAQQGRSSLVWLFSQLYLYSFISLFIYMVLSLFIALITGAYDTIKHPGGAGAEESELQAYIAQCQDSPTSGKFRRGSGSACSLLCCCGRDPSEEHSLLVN
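Tet-induced TRPML1-DL cells loaded with Ca8 no-wash calcium dye were read kinetically on FDSS. Compound addition was followed by EC80 agonist 54-4 (4 uM final); inhibition was read over 110 s.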
TRPV1 PAM – potentiators of human vanilloid receptor 1 (TRPV1). Q8NER1. TRPV1-expressing cells, Fluo-8 calcium influx, capsaicin EC20 potentiation. potentiation, % at 8.33 µM. 0.02% of 320,000 active. AID 540277; in the data active means potentiation above about 80%; inconclusive means between about 30% and that limit; further: 0% is about no effect
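TRPV1-expressing cells were cultured overnight at 35.5C and loaded with Fluo-8 calcium dye for 40 to 90 min at room temperature. After a 10 s baseline, compound was added and calcium influx was read kinetically for 3 min (ex 480/em 520 nm).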
LDHA block – blocks human lactate dehydrogenase A; P00338; purified LDHA, NADH/diaphorase-resazurin fluorescence; stronger effect = lower value; activity change, % (values are at about 110 or 230 µM); 0.15% of 480,000 active; AID 1347041; in the data active means activity change below about -30%; inconclusive means mostly about -25% to -30%;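 further: plate controls were DMSO wells for no effect and wells without enzyme for full effect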
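Remaining NADH was detected by diaphorase (0.133 mg/mL) converting 37 µM resazurin to fluorescent resorufin, read at 0 and 20 minutes. The preceding 5-minute room-temperature reaction used 2 nM LDHA, 0.2 mM sodium pyruvate and 0.06 mM NADH at pH 7.4.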
TRPML1 ag – activates the human TRPML1 channel; Q9GZU1; TRPML1-expressing cells, Ca2+ dye fluorescence, FDSS; activation, % (no concentration beside the values); 0.12% of 410,000 active; in the data active means activation above about 50%; inconclusive means mostly about 30% to 49%; further: 0% is about no effect
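Calcium fluorescence on an FDSS kinetic reader gave the read-out. Tet-induced TRPML1-DL cells were plated overnight, dye-loaded (Ca8 with quencher, 45-90 min, room temperature, dark), then read 110 s after compound addition, and again 110 s after 4uM final 54-4 (EC80).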
TRPV1 ag – agonists of human vanilloid receptor 1 (TRPV1) | TRPV1-expressing cells, Fluo-8 calcium influx, agonist mode | activation, % at 8.33 µM | 0.19% of 320,000 active; in the data active means activation above about 80%; inconclusive means between about 30% and that limit; further: 0% is about no effect
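Cells expressing TRPV1 were dye-loaded with Fluo-8 and read kinetically: 10 s baseline, 3 min after compound (agonist portion), then 2 min after EC20 capsaicin (allosteric enhancer portion). Calcium-bound dye fluorescence at 480/520 nm.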
* marks the source's active call; other numbers are inactive results; ? = inconclusive; . = no result given; ! = not active in a repeat. Shown are actives, neighbours in structure and some others; about 0.41% of the full set was active somewhere.

SMILES	TRPML1 blocker	TRPV1 PAM	LDHA block	TRPML1 ag	TRPV1 ag
O=C(c1ccccc1)N(Cc1ccco1)c1ccccn1	.	.	16.5	.	.
Brc1cccc[n+]1CCCCCC[n+]1ccccc1Br	.	.	-59.9*	0.0	.
Cc1ccc(S(=O)(=O)N2C[C@H]3C(=O)C[C@@H](c4ccccc4)N(S(=O)(=O)c4ccc(C)cc4)[C@H]3C[C@H]2c2cccc(C)c2)cc1	?	.	-4.9	93.1*	.
CCc1ccccc1N(C(C)=O)c1nc(COc2ccccc2C(N)=O)cs1	.	.	-30.1*	.	.
CC(C)(C)n1nnnc1C(c1ccccc1)N1CCN(c2c(Cl)cncc2Cl)CC1 (stereo not drawn)	.	.	-3.9	52.0*	.
CC[C@@H]1CCC[C@@H](O)[C@@H](C)C(=O)O[C@H](C)[C@@H](C)C/C=C(C)/C(OC)=C\C(=O)N(C)C([C@@H](C)CC)C(=O)N(C)[C@@H](C(C)C)C(=O)N(C)[C@@H](COC)C(=O)N2CCC[C@H]2C(=O)N(C)[C@@H](C(C)C)C(=O)N2CCC[C@H]2C(=O)O1 (stereo partly drawn)	.	.	-4.6	51.1*	.
Cc1ccc2oc(=O)cc(CN(Cc3ccccc3)Cc3ccco3)c2c1	.	.	1.8	.	.
Cc1cccc(N2CCN(c3ncnc4c3c(-c3ccccc3)cn4-c3ccccc3)CC2C)c1 (stereo not drawn)	-25.8	.	-2.8	50.6*	.
CC(NC(=S)Nc1ccccc1Cl)C(c1ccccc1)N1CCOCC1 (stereo not drawn)	-7.3	-9.5	-1.2	79.9*	22.1
CCOc1ccccc1NC(=O)C(=O)c1c[nH]c2c(CC)cccc12	.	.	-36.2*	.	.
CCOc1ccccc1NC(=O)C(NCCN(C)C)c1ccccc1 (stereo not drawn)	0.8	-39.4	-41.1*	-0.2	2.8
CN(CC(=O)Nc1ccccc1Cl)C(=O)c1cccc(-n2cccc2)c1	-3.7	17.0	-0.7	-0.7	7.7
CCOC(=O)c1cc(NC(=O)/C=C/C(=O)O)cc(C(=O)OCC)c1	.	.	0.3	.	.
O=C1OC(C(=O)Nc2cccc3cccnc23)Cc2ccccc21 (stereo not drawn)	.	.	1.0	.	.
N#Cc1ccc(Oc2ccc(C=O)cc2)cc1C#N	.	.	1.8	.	.
CCCNC(=O)Cn1c(=O)/c(=C\c2ccc(-c3ccc([N+](=O)[O-])cc3)o2)s/c1=C\C(=O)C(C)(C)C	-12.7	18.0	2.8	127.1*	?
O=C(CCCc1nc2ccccc2s1)N1CCCC1c1ccc(F)cc1 (stereo not drawn)	.	.	1.0	.	.
COCCCNC(=O)c1cc2cc(C)ccc2nc1C	.	.	3.0	.	.
NC(=O)c1ccccc1OC/C=C/c1ccccc1	.	.	1.6	.	.
COc1ccc(N(CC(=O)NC2CC3CCC2C3)S(=O)(=O)c2ccc(C)cc2)cc1 (stereo not drawn)	-8.6	-7.7	-7.4	0.3	12.8
O=C(O)c1ccc(/C=C/C(=O)c2cccc(Br)c2)cc1	.	.	-10.2	.	.
O=C1CCCN1CCCNCC(O)c1ccccc1 (stereo not drawn)	2.8	29.2	-15.4	0.7	4.3
CC(=O)Oc1ccc2c(C)cc(=O)oc2c1C(=O)c1ccccc1	1.0	1.7	-34.6*	0.8	0.5
Brc1cccc[n+]1CCCC[n+]1ccccc1Br	.	.	-61.6*	-0.4	.
O=C(Nc1ccc2c3c(cccc13)CC2)c1ccc(Br)o1	16.3	-6.9	-7.4	-1.0	84.9*
SMILES	TRPML1 blocker	TRPV1 PAM	LDHA block	TRPML1 ag	TRPV1 ag
Cc1nnc(NC(=O)c2sc3nc(-c4cccs4)cc(C(F)(F)F)c3c2N)s1	19.2	1.2	-5.9	51.8*	17.9
O=C(NCC(c1cccs1)N1CCOCC1)c1cc(=O)c2cc(Br)ccc2o1 (stereo not drawn)	.	.	-31.2*	.	.
CCC(C)(C)C1CCC(NC(=O)c2ccc(S(=O)(=O)N3CCOCC3)cc2)CC1 (stereo not drawn)	20.3	-3.8	-5.4	2.1	80.4*
CCn1nc(C(=O)OC(C)C(=O)c2c[nH]c3ccccc23)c2ccccc2c1=O (stereo not drawn)	.	.	-7.4	.	.
Cc1cc(C)n(Cc2ccc(Cl)cc2Cl)c(=O)c1S(=O)(=O)c1ccccc1	-2.6	-10.8	1.6	71.3*	-0.1
Cc1cc(C)nc(/N=C(\N)Nc2ccc(SC(F)F)cc2)n1	-13.2	-21.9	-3.3	54.0*	16.0
Cc1cccc(N(C)S(=O)(=O)c2cc(-c3cc(C)no3)ccc2C(C)C)c1	.	.	9.0	.	.
CCCN1C(=O)/C(=C/c2ccc(N3CCOCC3)cc2)NC1=S	-1.1	-1.7	-0.6	20.0	?
CCCCCn1nc(C(=O)OCC(=O)N2c3ccccc3NC(=O)C2(C)C)c2ccccc2c1=O	.	.	5.5	.	.
CCC(C)NC(=O)C1=Cc2sc3c(c2CS1)CCCC3 (stereo not drawn)	.	.	8.3	.	.
CC(C)c1ccc(CNNC(=O)c2ccccc2)cc1	18.8	-7.2	-0.5	0.2	83.3*
COc1ccc(NC(=O)c2ccc3c(c2)CCN3S(C)(=O)=O)cc1	-12.2	.	-2.0	0.0	.
N#CCCN(C(=O)Cn1nc(C(=O)O)c2ccccc2c1=O)c1ccc(F)cc1	.	.	1.1	.	.
O=C(O)c1ccccc1NS(=O)(=O)c1cccc(-n2sc3ccccc3c2=O)c1	-5.7	2.9	-70.7*	0.1	1.3
CCCN(C(=O)c1cccs1)c1nc(-c2ccccc2)cs1	.	.	23.0	.	.
O=C(c1cc(-c2ccc(Br)cc2)on1)N1CCCCCC1	-5.8	0.1	-6.8	-0.1	?
Cc1ccccc1C(=O)Nc1nnc(-c2ccc(C(C)(C)C)cc2)s1	6.6	82.7*	-1.4	0.9	-3.5
CC1Oc2ccccc2C=C1/C=C1\Oc2cc(OCC(=O)OC(C)(C)C)ccc2C1=O (stereo not drawn)	.	.	6.2	.	.
NC(=O)C1CCN(C(=O)c2ccc3nc(-c4ccccc4)c(-c4ccccc4)nc3c2)CC1	31.2	-2.0	-2.9	2.1	80.6*
O=C(c1ccc(Br)s1)N1CCN(Cc2ccc3c(c2)OCO3)CC1	-51.4*	1.7	-9.5	-0.6	?
Cc1cc(C)c(NC(=O)Cn2cc(S(=O)(=O)Cc3ccccc3F)c3ccccc32)c(C)c1	7.2	.	-31.2*	1.3	.
O=C(Nc1ccc(Cl)cc1)c1ccc2ncsc2c1	-2.2	-7.2	-0.7	-0.4	?
CC(=O)c1ccc(NC(=O)N2CCN(c3ccc(C)cc3)C(C)C2)cc1 (stereo not drawn)	18.1	2.4	0.9	0.3	84.3*
Cc1ccc(S(=O)(=O)N2CCCC2C(=O)n2nc(C)c(Sc3ccccc3)c2C)cc1 (stereo not drawn)	.	.	-34.8*	.	.
CCOc1ncccc1CNC(=O)c1cc2cc(C)ccc2nc1C	.	.	-7.0	.	.
SMILES	TRPML1 blocker	TRPV1 PAM	LDHA block	TRPML1 ag	TRPV1 ag
Cc1ccccc1NC(=O)c1ccc(-c2ccc(Cl)cc2Cl)o1	-50.6*	3.0	3.4	3.4	14.9
Cc1ccc2c(c1)cc(C(=O)NCCN(C)C)n2C	.	.	-2.3	.	.
O=c1nc2n(-c3cccc(Cl)c3)c3cccc(Cl)c3cc-2c(=O)[nH]1	.	.	12.5	.	.
CC(=O)c1ccc(N2CCN(C(=O)Nc3ccc(C)cc3)CC2)cc1	-23.8	0.0	-1.2	2.4	93.5*
O=C(Nc1ccc(C(F)(F)F)cc1)c1ccccc1	32.3	13.7	-0.6	-0.7	81.7*
COc1cc(C(=O)Nc2ccc3oc(-c4ccc5ccccc5c4)nc3c2)cc(OC)c1OC	.	.	2.0	.	.
CC1=C(C(=O)OCc2ccc(C)cc2)C(c2cc3c(cc2Br)OCO3)CC(=O)N1 (stereo not drawn)	.	.	-2.7	.	.
